# Compounds without any hit were thinned out: in the full panel of roughly 83,000, 20% have a hit.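 Single-concentration screen, 48 h exposure, 96-well plates. Endpoint: percent growth. Below 10 = active.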 Values without a mark were called inactive. Active and inactive are the calls of the source.
# Legend:
# Test in all cases: NCI-60 one-dose screen, 48 h (100 = growth as untreated, 0 = no growth, -100 = all killed)
# Conditions in all cases: 10 µM unless noted
# NCI-H23 lung = test system: NCI-H23 lung
# NCI-H226 lung = test system: NCI-H226 lung
# NCI-H322M lung = test system: NCI-H322M lung
# HOP-62 NSCLC = test system: HOP-62 NSCLC
# NCI-H460 lung = test system: NCI-H460 lung
# HOP-92 NSCLC = test system: HOP-92 NSCLC
# NCI-H522 lung = test system: NCI-H522 lung
# A549/ATCC NSCLC = test system: A549/ATCC NSCLC
# 786-0 renal = test system: 786-0 renal
# COLO 205 colon = test system: COLO 205 colon
Structure (SMILES),growth (NCI-H23 lung),growth (NCI-H226 lung),growth (NCI-H322M lung),growth (HOP-62 NSCLC),growth (NCI-H460 lung),growth (HOP-92 NSCLC),growth (NCI-H522 lung),growth (A549/ATCC NSCLC),growth (786-0 renal),growth (COLO 205 colon)
O=C(Nc1ccc2ncnc(Nc3ccc(F)c(Cl)c3)c2c1)c1ccccc1,74.6%,72.2%,27.2%,72.3%,30.4%,97.2%,55.6%,50.4%,47.7%,97.3%
CC(C)(C)c1nc2c(s1)c1nc(N)ncc1c1ccc(NS(=O)(=O)c3c(F)cccc3F)c(F)c12,78.5%,65.4%,60.4%,84.1%,52.5%,44.1%,50.3%,55.8%,66.1%,4.03% (active)
Cc1ccc2nc3nc4ccc[nH]c4cc3c2c1,65.1%,78.4%,72.5%,76.4%,53.8%,121%,90.1%,97.6%,108%,82.1%
C=C(C)[C@@H]1CCC=C2CC[C@]3(C)[C@H](CC[C@@H]4[C@@]5(C)CCCNC(C)(C)[C@@H]5CC[C@]43C)[C@H]21,66.5%,104%,33.7%,77.8%,-24.6% (active),79.2%,66.7%,13%,-5.34% (active),-43.6% (active)
CN1CCN(/C=C2\CC(C(=O)NCc3ccc(Cl)cc3Cl)NC2=O)CC1 (stereo not given),99.5%,85.7%,104%,108%,104%,98.8%,98.3%,94.2%,116%,116%
CCCCc1n(Cc2ccc3ccccc3n2)cc[n+]1Cc1ccc2ccccc2c1,-1.01% (active),14.2%,30.6%,17.4%,7.73% (active),-33.9% (active),-8.22% (active),27%,20.4%,-74.2% (active)
CCOCc1nc2ccccc2c(=O)[nH]1,94.7%,91.7%,100%,102%,101%,102%,91.3%,100%,103%,108%
CC(=O)OC[C@]12CC[C@@H](c3cn(Cc4ccc(Cn5cc([C@@H]6CC[C@]7(COC(C)=O)CC[C@]8(C)[C@H](CC[C@@H]9[C@@]%10(C)CC[C@H](OC(C)=O)C(C)(C)[C@@H]%10CC[C@]98C)[C@@H]67)nn5)cc4)nn3)[C@@H]1[C@H]1CC[C@@H]3[C@@]4(C)CC[C@H](OC(C)=O)C(C)(C)[C@@H]4CC[C@@]3(C)[C@]1(C)CC2,98.3%,95.5%,97.6%,94.9%,104%,103%,88.5%,93.5%,95.5%,105%
COc1ccc(Nc2cc(NC(=O)CNc3cc(OC)c(Cl)c(OC)c3Cl)ncn2)cc1,90.2%,68.5%,88%,83.1%,89.3%,74.3%,65.5%,71.1%,88.1%,89.5%
S=c1ssnc1-c1cc2ccccc2o1,84.3%,92.9%,91.8%,86.7%,70%,4.61% (active),79.2%,88.2%,24.1%,83.6%
N#Cc1c(-c2ccc(F)cc2)c(C#N)c2c(C#N)c(N)nn2c1N,96.9%,82.2%,97.5%,81%,98.7%,76.9%,85.7%,92%,94.2%,98.4%
O=C1CC23OC4ON=C(Br)C4C2C(O)c2ccccc2N13 (stereo not given),87.9%,97.7%,96.8%,106%,106%,107%,79.6%,103%,101%,125%
Cn1c2ccccc2c2c(OC(=O)c3ccccc3)c3c(nc21)-c1ccccc1C3,86.1%,100%,92.9%,73.1%,105%,91.5%,58.2%,93.1%,96.9%,121%
Nc1ccc(C(=O)Nc2cccc(C(=O)Nc3ccc4c(O)c(N=Nc5ccc(N=Nc6ccc(S(=O)(=O)O)cc6)cc5)c(S(=O)(=O)O)cc4c3)c2)cc1,96.8%,111%,101%,98.5%,105%,108%,92.3%,102%,103%,114%
CC(=O)Nc1c(C(=O)Nc2ccccc2)sc2nc3c(cc12)C(OC(C)=O)CCC3 (stereo not given),98%,92.9%,99%,97.1%,108%,86.9%,74.4%,94.2%,71.7%,110%
O=C(/C(=C/c1ccc([N+](=O)[O-])cc1)SCc1ccc(F)cc1)c1ccc(Cl)cc1,58.9%,64.6%,98.1%,76.8%,82.4%,69.6%,-41.4% (active),86.8%,82.5%,64%
CC(=O)Nc1nc2c(c(N)c1C#N)C(c1cccc(Cl)c1)C1=C(CCCC1=O)N2c1sc2c(c1C#N)CCCC2 (stereo not given),67%,55.5%,93.3%,67.3%,53.1%,40.1%,21.3%,32.8%,57.6%,59.6%
COc1ccc(/C=C/C(=O)/C=C(/C=C/c2ccc(OC)c(OC)c2)OB(F)F)cc1OC,52.3%,57.1%,103%,83.5%,21.8%,56.8%,-32.4% (active),60.8%,12.5%,-23.2% (active)
CC(=O)ON1CCCC(P(=O)(OCOC(=O)C(C)(C)C)OCOC(=O)C(C)(C)C)C1=O (stereo not given),-16.6% (active),-4.94% (active),-10.6% (active),5.37% (active),2.52% (active),-6.66% (active),-11% (active),7.74% (active),12.3%,2.35% (active)
Cc1ccc(C2CC(c3ccc(Nc4nc(NCCO)nc(NCCO)n4)cc3)=NN2c2ccc(Cl)cc2)cc1 (stereo not given),71.8%,101%,51.3%,67.6%,26.6%,88.6%,67%,48.1%,23.7%,70.3%
CCSc1nc(Cl)c(C#N)c(-c2ccc(F)cc2)n1,95.6%,94.3%,92%,106%,103%,99%,92.8%,87.3%,98.9%,106%
C#C[C@@]1(O)[C@@H](CO)O[C@@H](n2cc(Cl)c3c(N)ccnc32)[C@@H]1O,71.9%,96.7%,74.6%,120%,25.1%,48.2%,75.1%,67%,81.2%,63.4%
CC(C)(C#N)c1cc(F)cc(C(=O)Nc2cc(Nc3ncccc3-c3ncnc4nc[nH]c34)ccc2F)c1,16.8%,41.3%,53.3%,44.9%,30.5%,-0.389% (active),7.73% (active),42.1%,63%,6.56% (active)
O=S(=O)(O)c1ccc(N=NSc2ccc3ccccc3c2)cc1,93.4%,106%,92.8%,108%,98.1%,86.4%,97%,100%,102%,108%
CC(=O)OCC1SC(OC(C)=O)C(NC(=O)/C=C/CCl)C(OC(C)=O)C1OC(C)=O (stereo not given),99.7%,103%,109%,117%,102%,105%,-9.03% (active),89.1%,124%,107%
O=C1Nc2ccc(Cl)cc2/C1=N/c1nc(-c2ccc(F)cc2)cs1,44%,75%,65.7%,54.1%,34.1%,34.3%,20.7%,43.6%,47.3%,31.4%
CC(=O)Oc1ccc(O)cc1,95.2%,106%,97.2%,113%,108%,98.3%,33.3%,91.6%,110%,120%
